In all, about 1,600 compounds went through this assay and about 20 (1%) were called active. This excerpt belongs to a sample that is enriched for actives. Unmarked numbers belong to inactive results.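 How the source made its calls: active means ratio of uncleaved NAD to its breakdown product ADP-ribose above 4, meaning the enzyme was inhibited; inactive means the rest.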
Target: NAD(+) hydrolase SARM1 (Homo sapiens) (UniProt Q6SZW1)
Assay: SARM1 TIR NADase inhibitors by HPLC, primary screen, cell lysate, HPLC readout (AID 1508615);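 further: substrate NAD at 5 µM with 60 min at 37 °C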
Details: HEK293T SAM-TIR lysate, at 5 µM, stronger effect = higher value

NAD(+) hydrolase SARM1 (Homo sapiens), sequence (Q6SZW1 whole entry, looked up): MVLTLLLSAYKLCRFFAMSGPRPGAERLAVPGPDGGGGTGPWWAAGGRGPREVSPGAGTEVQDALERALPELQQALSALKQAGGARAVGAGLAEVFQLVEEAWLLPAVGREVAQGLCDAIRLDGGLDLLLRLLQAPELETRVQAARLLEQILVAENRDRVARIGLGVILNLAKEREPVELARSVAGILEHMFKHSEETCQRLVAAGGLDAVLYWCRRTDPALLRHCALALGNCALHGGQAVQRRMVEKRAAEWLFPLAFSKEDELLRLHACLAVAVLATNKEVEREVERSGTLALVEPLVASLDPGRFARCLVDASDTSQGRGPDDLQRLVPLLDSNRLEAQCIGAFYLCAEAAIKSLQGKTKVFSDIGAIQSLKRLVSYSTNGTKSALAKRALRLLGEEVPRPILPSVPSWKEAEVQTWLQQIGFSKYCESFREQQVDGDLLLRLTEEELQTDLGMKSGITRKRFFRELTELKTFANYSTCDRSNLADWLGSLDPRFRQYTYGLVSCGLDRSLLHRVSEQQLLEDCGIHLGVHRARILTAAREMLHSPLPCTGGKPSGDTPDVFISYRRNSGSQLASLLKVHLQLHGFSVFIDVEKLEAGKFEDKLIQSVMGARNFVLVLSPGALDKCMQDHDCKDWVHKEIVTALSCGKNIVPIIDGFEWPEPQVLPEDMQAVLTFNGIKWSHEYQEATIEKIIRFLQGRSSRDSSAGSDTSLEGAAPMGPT

Row | SMILES | NAD/ADPR ratio
1 | CCCCN1CCNC1=S | 3
2 | COc1cc(CC(=O)C(=O)O)oc(=O)c1 | 3
3 | CC(C)(c1cc(Cl)c(O)c(CN2CCOCC2)c1)c1cc(Cl)c(O)c(CN2CCOCC2)c1 | 3
4 | N/C(CC(=O)Nc1cc(C(F)(F)F)ccc1Cl)=N\O | 3
5 | COc1ccc(C(=S)N2CCN(c3ccccc3Cl)CC2)cc1OC | 3
6 | CC(=O)Nc1ccc(Cc2nc3c([nH]2)c(=O)n(C)c(=O)n3C)cc1 | 3
7 | O=C(NC1CCCCC1)c1cc2ccccc2cc1O | 3
8 | Cc1cc2c(cc1[N+](=O)[O-])NC(CNC(C)C)CC2 (stereo unspecified) | 3
9 | CC1(C)SC(C)(C)N(C=O)C1C(=O)O (stereo unspecified) | 3
10 | C=CCNC(=S)Nc1cccc([N+](=O)[O-])c1 | 3
11 | CCCCOc1nc2c(c(=O)n(C)c(=O)n2C)n1C | 3
12 | CCOC(=O)Cc1cc(=O)[nH]n(-c2ccccc2)c1=O | 3
13 | c1ccc2c(c1)Oc1cccc3cccc-2c13 | 3
14 | COC(=O)C1=CC(=O)N2CCN=C2S1 | 3
15 | CCOC(=O)/C(C#N)=C/c1cccc(C)c1 | 3
16 | COC(=O)CC1(C(=O)OC)Nc2cc(Cl)c(Cl)cc2S(=O)(=O)N1O (stereo unspecified) | 13.5 (active)

Row | SMILES | NAD/ADPR ratio
17 | CCOc1ccc(NC(=O)C2CCCN(C)C2)cc1 (stereo unspecified) | 11.2 (active)
18 | O=C(O)C(c1ccccc1)C1(O)CCCCC1 (stereo unspecified) | 3
19 | NC(N)=NC(=S)Nc1ccc(Cl)cc1 | 3
20 | C#CCOCC1CN(c2ccccc2)C(=O)O1 (stereo unspecified) | 3
21 | O=C(O)CCNC1CCCCC1 | 3
22 | Nc1ccc(Br)cc1Br | 3
23 | CC1=C(C#N)C(C)(C)C(C#N)=C(C)N1 | 3
24 | C(=C\c1ccncc1)/c1ccncc1 | 3
25 | Cc1ccc(-c2cssc2=S)cc1 | 3
26 | O=C(Nc1ccc(C(=O)O)c(O)c1)c1ccccc1 | 3
27 | CCCCSc1nc(C(=O)O)cc(=O)[nH]1 | 3
28 | NC(=O)SCC(=O)Nc1ccccc1C(=O)O | 3
29 | c1ccc2c(c1)cnc1ccccc12 | 3
30 | O=C(O)C(Cc1cn[nH]n1)=NO | 3
31 | CC(=O)Nc1cc(NC(C)=O)ncn1 | 3
